Data published in PubChem BioAssay (EPA / NIEHS).
Activity calls are given as the source filed them. The calls were made as follows: active = hit-call score of the fitted dose curve at least 0.9, where 1 is the maximum; inactive = score below 0.9.

Columns and labels:
[1] = read-out: Cytochrome P450 (CYP1A1), CYP1A1 (gene 1543); assay: LTEA_HepaRG_CYP1A1: Life Technologies and Expression Analysis (LTEA) Assay for Cytochrome P450 (CYP1A1) using HepaRG (AID 2283454); conditions: mRNA level, 48 h; actives raise or lower the signal
How it was run: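 CYP1A1 transcript levels measured by Fluidigm qRT-PCR against three housekeeping genes, 48 h after chemical dosing of human HepaRG cells (highest concentration 100 uM, half-log steps, 0.5% DMSO vehicle). Gain or loss of signal fitted relative to DMSO.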

[2] = read-out: CFLAR gene, CFLAR (gene 8837); assay: LTEA_HepaRG_CFLAR: Life Technologies and Expression Analysis (LTEA) Assay for CFLAR gene using HepaRG (AID 2283455); conditions: mRNA level, 48 h; actives raise or lower the signal
How it was run: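 Gain- or loss-of-signal changes in CFLAR transcript were fitted bidirectionally relative to 0.5% DMSO. Cells (HepaRG, duplicate wells) were dosed for 48 h across eight half-log concentrations topping at 100 uM; quantitation by TaqMan qRT-PCR.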

[3] = read-out: Forkhead box O1 (FOXO1), FOXO1 (gene 2308); assay: LTEA_HepaRG_FOXO1: Life Technologies and Expression Analysis (LTEA) Assay for Forkhead box O1 (FOXO1) using HepaRG (AID 2283456); conditions: mRNA level, 48 h; actives raise or lower the signal
How it was run: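 Using one lot of HepaRG hepatic cells kept in 0.5% DMSO, the team applied test chemicals in duplicate, half-log dilutions from 100 uM, for 48 h. Expression, normalised to ACTB/GAPDH/POLR2A, was compared with vehicle in either direction.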

[4] = CEETOX_H295R_TESTO: CeeTox H295R High-throughput Steroidogenesis Assay for Testosterone (TESTO) (AID 2283457); conditions: actives raise or lower the signal
How it was run: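 Testosterone secreted into the medium over 48 h by H295R cells (maximum passage 10) was quantified by LC-MS/MS after MTBE extraction. Fitted in both directions against DMSO, with concentrations diluted until MTT viability was ≥70%.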

[5] = read-out: growth arrest and DNA damage 45 (GADD45A), GADD45A (gene 1647); assay: LTEA_HepaRG_GADD45A: Life Technologies and Expression Analysis (LTEA) Assay for growth arrest and DNA damage 45 (GADD45A) using HepaRG (AID 2283458); conditions: mRNA level, 48 h; actives raise or lower the signal
How it was run: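 HepaRG, 48 h exposure, 8 conc. (top 100 uM, half-log steps), 0.5% DMSO vehicle, duplicates. Read-out: qRT-PCR mRNA level, housekeeping-normalized (ACTB/GAPDH/POLR2A). Curves fit bidirectionally vs DMSO baseline.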

[6] = read-out: Forkhead box O3 (FOXO3), FOXO3 (gene 2309); assay: LTEA_HepaRG_FOXO3: Life Technologies and Expression Analysis (LTEA) Assay for Forkhead box O3 (FOXO3) using HepaRG (AID 2283459); conditions: mRNA level, 48 h; actives raise or lower the signal
How it was run: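 Gene-expression endpoint: FOXO3 transcript level by qRT-PCR in HepaRG cultures treated 48 h with chemicals up to 100 uM (half-log, 0.5% DMSO vehicle).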

[7] = read-out: ABC Transporter (ABCB1), ABCB1 (gene 5243); assay: LTEA_HepaRG_ABCB1: Life Technologies and Expression Analysis (LTEA) Assay for ABC Transporter (ABCB1) using HepaRG (AID 2283460); conditions: mRNA level, 48 h; actives raise or lower the signal
How it was run: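 Human liver HepaRG line treated 48 h with up to 100 uM compound (eight half-log points, 0.5% DMSO); ABCB1 mRNA change fitted bidirectionally against DMSO controls.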

[8] = read-out: growth arrest and DNA damage 45 (GADD45B), GADD45B (gene 4616); assay: LTEA_HepaRG_GADD45B: Life Technologies and Expression Analysis (LTEA) Assay for growth arrest and DNA damage 45 (GADD45B) using HepaRG (AID 2283461); conditions: mRNA level, 48 h; actives raise or lower the signal
How it was run: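 Transcript level quantified by Fluidigm TaqMan qRT-PCR with three housekeeping genes for normalization, analyzed for up- or down-regulation against 0.5% DMSO. HepaRG cultures dosed 48 h at eight half-log concentrations up to 100 uM, duplicates.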

[9] = read-out: ABC Transporter (ABCC3), ABCC3 (gene 8714); assay: LTEA_HepaRG_ABCC3: Life Technologies and Expression Analysis (LTEA) Assay for ABC Transporter (ABCC3) using HepaRG (AID 2283462); conditions: mRNA level, 48 h; actives raise or lower the signal
How it was run: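 Transcript level by TaqMan qRT-PCR, normalised to three housekeeping genes, fitted in both directions relative to vehicle. Chemicals tested in duplicate at eight half-log concentrations up to 100 uM for 48 h on HepaRG cells (0.5% DMSO).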

[10] = read-out: ABC Transporter (ABCB11), ABCB11 (gene 8647); assay: LTEA_HepaRG_ABCB11: Life Technologies and Expression Analysis (LTEA) Assay for ABC Transporter (ABCB11) using HepaRG (AID 2283463); conditions: mRNA level, 48 h; actives raise or lower the signal
How it was run: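 Using HepaRG cultures held in 0.5% DMSO, chemicals were tested at half-log dilutions from 100 uM for 48 h. Induction or suppression of ABCB11 mRNA, normalized to ACTB, GAPDH and POLR2A, was fitted bidirectionally against vehicle.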

Measured: AC50

O=C(O)c1cccc(N(Cc2cccnc2)c2ccc(OC(F)F)c(OC(F)F)c2)c1
active: [1] 50 µM | [7] 50 µM | [10] 90.6 µM
inactive: all other assays above

CC[C@H](C)C(=O)O[C@H]1C[C@@H](C)C=C2C=C[C@H](C)[C@H](CC[C@@H]3C[C@@H](O)CC(=O)O3)[C@H]21
active: [1] 24.4 µM | [7] 12.7 µM | [10] 50 µM
not listed: [4]
inactive: all other assays above

O=C(CCCCCCCCc1cccnc1)N1CCC(C=C(c2ccccc2)c2ccccc2)CC1
inactive: [2] | [6] | [9]
active: [1] 32.6 µM | [3] 12.4 µM | [5] 26.9 µM | [7] 30.7 µM | [8] 84.6 µM | [10] 14.3 µM

CC(C)CC(C)(O)C#CC(C)(O)CC(C)C (configuration not stated)
active: [1] 50 µM | [7] 16.7 µM
not listed: [4]
inactive: all other assays above

COc1ccc2sc(C(=O)Nc3nnn[nH]3)c(OC(C)C)c2c1
inactive: [7]
active: [1] 35.3 µM | [2] 25.2 µM | [3] 19.9 µM | [5] 31.4 µM | [6] 23.6 µM | [8] 43.9 µM | [9] 24.4 µM | [10] 12.1 µM

CC[C@H]1OC(=O)[C@H](C)[C@@H](O[C@H]2C[C@@](C)(OC)[C@@H](O)[C@H](C)O2)[C@H](C)[C@@H](O[C@@H]2O[C@H](C)C[C@H](N(C)C)[C@H]2O)[C@](C)(O)C[C@@H](C)C(=O)[C@H](C)[C@@H](O)[C@]1(C)O
active: [1] 53.9 µM
not listed: [4]
inactive: all other assays above

COCCOc1cc2cc(C(=O)NC3CCN(C(C)C)CC3)n(CC(=O)Nc3ccc(Cl)cn3)c2cn1
inactive: [3] | [5] | [8]
active: [1] 2.09 µM | [2] 31.4 µM | [6] 11.6 µM | [7] 20.6 µM | [9] 45 µM | [10] 59.5 µM

Nc1cccc(N)c1
active: [1] 50 µM
not listed: [4]
inactive: all other assays above

Nc1nc2ncc(CNc3ccc(C(=O)N[C@@H](CCC(=O)O)C(=O)O)cc3)nc2c(=O)[nH]1
active: [1] 78.5 µM
not listed: [3] | [4]
inactive: all other assays above

CCOC(=O)c1ccc(C2CCC(NC[C@H](O)COc3ccc(O)c(NS(C)(=O)=O)c3)CC2)cc1 (some centres not stated)
active: [1] 73.3 µM | [6] 8.31 µM
not listed: [4]
inactive: all other assays above

CCCCCCCCO
not listed: [4]
inactive: all other assays above

CC[C@H]1CC[C@H](NCc2cc3c(cc2OC)[C@H]2C[C@H]2C(=O)N3C)[C@H](c2ccccc2)N1
active: [1] 37.6 µM
not listed: [4]
inactive: all other assays above

Nc1ccc(Nc2ccccc2)cc1
active: [1] 10.9 µM | [8] 63.2 µM | [10] 69.2 µM
not listed: [4]
inactive: all other assays above

O=C1CCC(N2C(=O)c3ccccc3C2=O)C(=O)N1 (configuration not stated)
active: [1] 67.7 µM
not listed: [4]
inactive: all other assays above

CC(C)CCCCCCCOC(=O)CCCCC(=O)OCCCCCCCC(C)C
active: [1] 50 µM
not listed: [4]
inactive: all other assays above

Cc1ccc(C)c(O)c1
active: [1] 51.2 µM
not listed: [3] | [4]
inactive: all other assays above

CNS(=O)(=O)c1cc(C(=O)N2CCC(CCN3C4CCC3CC(n3c(C)nc5ccccc53)C4)(c3cccc(F)c3)CC2)c(Cl)cc1F (configuration not stated)
active: [9] 12.5 µM | [10] 24.5 µM
not listed: [3]
inactive: all other assays above

CCCCC(CC)COC(=O)CCCCCCCCC(=O)OCC(CC)CCCC (configuration not stated)
not listed: [4]
inactive: all other assays above

COC(=O)c1c(Cl)c(Cl)c(C(=O)OC)c(Cl)c1Cl
active: [1] 50 µM
not listed: [4]
inactive: all other assays above

COc1cccc(-c2ccc(/C=C\CN3CCCCCC3)cc2Cl)c1
active: [1] 45.2 µM | [5] 69 µM | [8] 76.2 µM | [9] 75.9 µM | [10] 69.3 µM
inactive: [2] | [6] | [7]

Fc1ccccc1[C@@H](F)COC1CCC(Nc2ncnc3[nH]ncc23)CC1 (some centres not stated)
active: [1] 94.7 µM | [7] 50 µM | [8] 81.7 µM | [10] 71.1 µM
not listed: [3]
inactive: all other assays above
